VACV Venus inh = inhibitors of vaccinia virus (Venus reporter) | Potency, µM (top dose mostly 36.5 µM), without a hit: at the highest dose activity change, negative = inhibition, actives largely listed as inhibitors | AID 720580 | 330,000 tested, 0.46% active | Vaccinia virus Venus reporter expression, fluorescence; calls by dose curve; tested in A549 cells; further: potency means the concentration at half of the fitted maximal effect; nearly all actives have a fitted effect of over 30% in size
HCMV antiviral = blocks human cytomegalovirus replication. HFF cells, HCMV-luciferase reporter, 72 h; stronger effect = lower value. 410,000 tested, 4.5% active. activity change, negative = inhibition, % at 57.5 µM; in the data active means activity change below about -60%; inconclusive means no clear call, values can overlap the other calls; inactive means above about -39%
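Inhibition of viral replication was scored as loss of reporter luminescence in HFFs infected with HCMV-luciferase (MOI 1 PFU/cell) for 72 h; compounds tested at 2 doses, normalized to buffer and Salinomycin controls.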
Vaccinia mCherry = vaccinia inhibition (mCherry reporter). Potency, µM (series often up to 36.5 µM), inactives show top-dose activity change, negative = inhibition, hits mostly inhibitors. 310,000 tested, 0.63% active. Vaccinia virus mCherry reporter infection, fluorescence; calls by dose curve; tested in A549 cells; further: potency means the concentration at half of the fitted maximal effect; nearly all actives have a fitted effect of over 35% in size
LASV entry inh = blocks Lassa virus binding to or entry into cells; Lassa virus pseudotype entry inhibition, cell reporter; Potency, µM (doses to about 37.9 µM), for inactives: at the top dose activity change, negative = inhibition, most hits filed as inhibitors; 300,000 tested, 1.2% active; calls by dose curve; tested in HEK293 cells; further: potency means the concentration at half of the fitted maximal effect; nearly all actives have a fitted effect of over 50% in size
FMDV antiviral = antivirals against foot and mouth disease virus; 410,000 tested, 1.2% active; Potency, µM (doses to about 57.9 µM), for the others: top-dose activity change, negative = inhibition, usual class: inhibitors; FMDV antiviral cell-based qHTS; calls by dose curve; tested in HEK293T cells; further: read-out not given here; potency means the concentration at half of the fitted maximal effect; nearly all actives have a fitted effect of over 45% in size
MARV entry inh = blocks Marburg virus binding to or entry into cells. Marburg virus pseudotyped entry inhibition, cell reporter. Potency, µM (top dose mostly 37.8 µM), for the others: top-dose activity change, negative = inhibition, actives largely listed as inhibitors. 300,000 tested, 1.8% active; calls by dose curve; tested in HEK293 cells; further: potency means the concentration at half of the fitted maximal effect
* marks the source's active call; other numbers are inactive results; [ ] = remark or other dose. Most compounds without a hit are left out; they make up all but 6.5% or so of the library. On the % scale 0 is the no-effect control and ±100 the full control effect.

Results for COc1ccccc1C(=O)NCCOc1ccc(C(C)(C)C)cc1 ?
HCMV antiviral: -15; FMDV antiviral: -19%

How did CC1OC2CC(=O)OC2C2=C1C(=O)c1c(O)cccc1C2=O (configuration not stated) do in these assays?
HCMV antiviral: -106*

What do the screens show for `CCN(c1ccccc1)c1cc2ccccc2c(=O)[nH]1`?
VACV Venus inh: -15%; HCMV antiviral: -64*; Vaccinia mCherry: -26%; LASV entry inh: 2%; FMDV antiviral: 2%; MARV entry inh: -2%[46.1 µM]

Results for Oc1c(Cl)cc(Cl)c2cccnc12 ?
VACV Venus inh: inconclusive; HCMV antiviral: -99*; Vaccinia mCherry: -14%; FMDV antiviral: inconclusive

What do the screens show for `CN(C(=O)COC(=O)c1cccc(S(=O)(=O)N(C)c2ccccc2)c1)C1CCCCC1`?
HCMV antiviral: -12; FMDV antiviral: inconclusive

What do the screens show for `CC(C)CC(=O)Nc1c(C(=O)N2CCN(c3ccccc3F)CC2)oc2ccccc12`?
VACV Venus inh: -7%[7.34 µM]; HCMV antiviral: -2; Vaccinia mCherry: -14%[7.34 µM]; LASV entry inh: inconclusive; FMDV antiviral: 54%; MARV entry inh: inconclusive

What do the screens show for `COc1ccc(C/C(N)=N/OC(=O)c2ccc(Cl)cc2)cc1`?
VACV Venus inh: -4%; HCMV antiviral: inconclusive; Vaccinia mCherry: inactive; LASV entry inh: inconclusive; FMDV antiviral: 7%; MARV entry inh: -19%[46.1 µM]

What do the screens show for `COc1ccc(OC)c(CNC(=O)c2cc(S(=O)(=O)N3CCC(C)CC3)cn2C)c1`?
VACV Venus inh: -16%; HCMV antiviral: -3; Vaccinia mCherry: -15%; LASV entry inh: 3%[46.1 µM]; FMDV antiviral: inconclusive

How did CCc1ccc(-c2nc(CN3CCCC(C(=O)NCCc4ccc(OC)c(OC)c4)C3)c(C)o2)cc1 (configuration not stated) do in these assays?
HCMV antiviral: -92*; LASV entry inh: inconclusive; FMDV antiviral: 22µM*; MARV entry inh: inconclusive

What do the screens show for `O=C(NCCOc1ccccc1)C1Nc2ccc(C(F)(F)F)cc2C2c3ccccc3CC12` (configuration not stated)?
VACV Venus inh: -29%; HCMV antiviral: 84; Vaccinia mCherry: inconclusive; FMDV antiviral: -19%

What do the screens show for `COC(=O)c1cc2n(n1)CCN(Cc1ccccc1F)C2=O`?
VACV Venus inh: -12%; HCMV antiviral: -10; Vaccinia mCherry: -16%; LASV entry inh: 1%; FMDV antiviral: 5%; MARV entry inh: -27%

How did CCN(CC)CCCCCCCCOC(=O)c1cc(OC)c(OC)c(OC)c1 do in these assays?
VACV Venus inh: inconclusive; HCMV antiviral: 29; Vaccinia mCherry: inconclusive; LASV entry inh: inconclusive; FMDV antiviral: -8%; MARV entry inh: 23µM*

What do the screens show for `Cc1noc(C)c1CCC(=O)N1CCOc2ccc(CN3CCN(c4ccccn4)CC3)cc2C1`?
VACV Venus inh: -24%; Vaccinia mCherry: inconclusive; FMDV antiviral: inconclusive

How did CCC(=O)Nc1c(C)nn(-c2ccc(C)c(C)c2)c1C do in these assays?
VACV Venus inh: -16%; HCMV antiviral: 35; Vaccinia mCherry: inactive; LASV entry inh: 0%; FMDV antiviral: 8%; MARV entry inh: 9%

Results for CC(CNC(=O)Cc1ccc(NC(=O)N2CCSc3ncccc32)cc1)c1ccccc1 (configuration not stated) ?
VACV Venus inh: -10%; HCMV antiviral: 0; Vaccinia mCherry: -13%; LASV entry inh: -14%[46.1 µM]; FMDV antiviral: inconclusive

How did O=C(Nc1cccnc1Cl)c1ccc(S(=O)(=O)N2CCCCCC2)cc1 do in these assays?
HCMV antiviral: -82*; LASV entry inh: -4%; FMDV antiviral: -28%; MARV entry inh: -2%

How did O=C(NNc1nc2ccccc2s1)c1ccccc1F do in these assays?
VACV Venus inh: -12%; HCMV antiviral: -67*; Vaccinia mCherry: -28%; LASV entry inh: 9%; FMDV antiviral: 38%; MARV entry inh: inconclusive

Results for Nc1ccc2c(c1)oc1ccccc12 ?
VACV Venus inh: -13%; HCMV antiviral: 113; Vaccinia mCherry: -5%; LASV entry inh: inconclusive; FMDV antiviral: 42%; MARV entry inh: inconclusive

What do the screens show for `COc1cc(-c2nnc(SCC(=O)Nc3cccc(C#N)c3)o2)cc(OC)c1OC`?
VACV Venus inh: 1%; HCMV antiviral: -25; Vaccinia mCherry: -17%; LASV entry inh: -9%[46.1 µM]; FMDV antiviral: -19%; MARV entry inh: inconclusive

What do the screens show for `Cc1ccc(-c2ccc(/C=C3\SC(N4CCOCC4)=NC3=O)o2)cc1`?
VACV Venus inh: inconclusive; HCMV antiviral: -4; Vaccinia mCherry: inconclusive; LASV entry inh: inconclusive; FMDV antiviral: -14%; MARV entry inh: inconclusive

What do the screens show for `Cc1cc(NC(=O)C(C)SCC(=O)OCC(=O)N(Cc2ccccc2)C(C)(C)C)no1` (configuration not stated)?
VACV Venus inh: -11%; HCMV antiviral: -34; Vaccinia mCherry: -8%; LASV entry inh: 4%; FMDV antiviral: -7%; MARV entry inh: 4%

Results for COc1ccc2nc(NC(=O)c3ccccc3C(=O)O)sc2c1 ?
HCMV antiviral: 45; FMDV antiviral: 3%

How did Cc1ccc(S(=O)(=O)NC(CC(C)C)C(=O)NCC(c2ccco2)N2CCCCC2)cc1 (configuration not stated) do in these assays?
FMDV antiviral: 10µM*

How did CN(C)CC/C=C1/c2ccc(F)cc2Sc2ccc(Cl)cc21 do in these assays?
VACV Venus inh: 3%[7.34 µM]; HCMV antiviral: -3; Vaccinia mCherry: -1%[7.34 µM]; LASV entry inh: inconclusive; FMDV antiviral: -14%; MARV entry inh: 13µM*

How did O=C(Nc1ccccc1N1CCOCC1)c1ccc(Br)o1 do in these assays?
HCMV antiviral: -63*; LASV entry inh: -10%; FMDV antiviral: 23%; MARV entry inh: -5%

What do the screens show for `Cc1ccc(S(=O)(=O)NC2c3cccc4cccc(c34)C2Sc2nc(C)cc(C)n2)cc1` (configuration not stated)?
VACV Venus inh: -13%; HCMV antiviral: 1; Vaccinia mCherry: -11%; LASV entry inh: inconclusive; FMDV antiviral: 4%; MARV entry inh: 18µM*
